From the supplement of paper PMC10849652
Of roughly 8,800 targets only a part is listed; those with a hit were picked by preference. About 0.5% of all pairs of compound and target were hits. Values without a mark were called inactive.

Key:
Assay in all cases: log2 fold change, soluble protein after heating vs DMSO (PISA); higher = thermal stabilisation; K562 lysate, 10 uM; active = over 0.2 and 3.5 SD of the protein, either way, in both replicates (recomputed)
vemurafenib = compound: CCCS(=O)(=O)Nc1ccc(F)c(C(=O)c2c[nH]c3ncc(-c4ccc(Cl)cc4)cc23)c1F [vemurafenib]
Summary of the method: (§1)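 Thermal stability, expressed as log-two fold change relative to solvent controls, is given from duplicates. Crude K562 extract in PBS pH 7.4 with 1 mM MgCl2, at 1 mg/mL protein, was treated with 10 μM compound for 30 min and heated in aliquots for 3 min across 48°C-58°C. After pooling, adjustment to 0.5% NP-40 at 4°C and centrifugation at 21,000xg for 90 min, supernatant protein was measured by TMTpro 16plex LC-MS/MS with channel sums equalised.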

[1] = compound: CCCS(=O)(=O)Nc1ccc(F)c(C(=O)c2c[nH]c3ncc(Cl)cc23)c1F
Summary of the method: as §1

barasertib = compound: CCN(CCCOc1ccc2c(Nc3cc(CC(=O)Nc4cccc(F)c4)[nH]n3)ncnc2c1)CCOP(=O)(O)O [barasertib]
Summary of the method: as §1

[2] = compound: CC[C@@H]1C(=O)N(C)c2cnc(Nc3ccc(C(=O)NC4CCN(C)CC4)cc3OC)nc2N1C1CCCC1
Summary of the method: as §1

volasertib = compound: CC[C@@H]1C(=O)N(C)c2cnc(Nc3ccc(C(=O)N[C@H]4CC[C@H](N5CCN(CC6CC6)CC5)CC4)cc3OC)nc2N1C(C)C [volasertib]
Summary of the method: as §1

[3] = compound: CCn1c(C(=O)N(C2CC2)C2CC2)cc2c3c(ncn3C)c(Nc3cc(C)n(C)n3)nc21
Summary of the method: as §1

[4] = compound: CCn1cc(-c2ccnc3[nH]c(-c4cccc(CN(C)C)c4)cc23)c(-c2ccc(NC(=O)N(C)C)cc2)n1
Summary of the method: as §1

[5] = compound: CN1CCC(CNc2ccc3ncc(-c4cccc(OC(F)(F)F)c4)n3n2)CC1
Summary of the method: as §1

saracatinib = compound: CN1CCN(CCOc2cc(OC3CCOCC3)c3c(Nc4c(Cl)ccc5c4OCO5)ncnc3c2)CC1 [saracatinib]
Summary of the method: as §1

sotrastaurin = compound: CN1CCN(c2nc(C3=C(c4c[nH]c5ccccc45)C(=O)NC3=O)c3ccccc3n2)CC1 [sotrastaurin]
Summary of the method: as §1

alvocidib = compound: CN1CC[C@H](c2c(O)cc(O)c3c(=O)cc(-c4ccccc4Cl)oc23)[C@H](O)C1 [alvocidib]
Summary of the method: as §1

Tubastatin A = compound: CN1CCc2c(c3ccccc3n2Cc2ccc(C(=O)NO)cc2)C1 [Tubastatin A]
Summary of the method: as §1

[6] = compound: CNC(=O)C1=CC=CC=C1NC2=NC(=NC=C2Cl)NC3=C(C=C(C=C3)N4CCOCC4)OC
Summary of the method: as §1

defactinib = compound: CNC(=O)c1ccc(Nc2ncc(C(F)(F)F)c(NCc3nccnc3N(C)S(C)(=O)=O)n2)cc1 [defactinib]
Summary of the method: as §1

[7] = compound: CNc1nc(-c2ccc3c(N)n[nH]c3c2)cc(N2C[C@@H](C(=O)NC3CCCCC3)CC[C@H]2C)n1
Summary of the method: as §1

encorafenib = compound: COC(=O)N[C@@H](C)CNc1nccc(-c2cn(C(C)C)nc2-c2cc(Cl)cc(NS(C)(=O)=O)c2F)n1 [encorafenib]
Summary of the method: as §1

[8] = compound: COC(=O)[C@H](CCSC)NC(=O)C1=C(C=C(C=C1)NC[C@H](CS)N)C2=CC=CC=C2
Summary of the method: as §1

[9] = compound: COc1cc2nc(-c3cc(F)ccc3O)nc(N[C@@H]3CNC[C@H]3C(C)(C)O)c2cc1OC
Summary of the method: as §1

alisertib = compound: COc1cc(Nc2ncc3c(n2)-c2ccc(Cl)cc2C(c2c(F)cccc2OC)=NC3)ccc1C(=O)O [alisertib]
Summary of the method: as §1

gefitinib = compound: COc1cc2ncnc(Nc3ccc(F)c(Cl)c3)c2cc1OCCCN1CCOCC1 [gefitinib]
Summary of the method: as §1

Chain of UniProt Q9Y570 (Q9Y570 whole entry, looked up): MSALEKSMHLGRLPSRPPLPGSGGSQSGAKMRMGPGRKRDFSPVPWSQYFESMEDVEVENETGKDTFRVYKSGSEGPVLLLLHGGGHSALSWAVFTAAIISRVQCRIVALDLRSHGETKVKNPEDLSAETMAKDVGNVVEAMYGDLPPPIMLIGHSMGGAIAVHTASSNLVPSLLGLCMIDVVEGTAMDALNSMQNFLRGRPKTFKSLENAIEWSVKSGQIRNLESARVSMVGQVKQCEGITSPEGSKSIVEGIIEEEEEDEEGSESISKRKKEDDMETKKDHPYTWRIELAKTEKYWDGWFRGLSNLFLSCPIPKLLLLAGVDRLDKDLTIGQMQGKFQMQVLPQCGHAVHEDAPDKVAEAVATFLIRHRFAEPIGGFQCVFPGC
Chain of UniProt Q8TCG2 (Q8TCG2 whole entry, looked up): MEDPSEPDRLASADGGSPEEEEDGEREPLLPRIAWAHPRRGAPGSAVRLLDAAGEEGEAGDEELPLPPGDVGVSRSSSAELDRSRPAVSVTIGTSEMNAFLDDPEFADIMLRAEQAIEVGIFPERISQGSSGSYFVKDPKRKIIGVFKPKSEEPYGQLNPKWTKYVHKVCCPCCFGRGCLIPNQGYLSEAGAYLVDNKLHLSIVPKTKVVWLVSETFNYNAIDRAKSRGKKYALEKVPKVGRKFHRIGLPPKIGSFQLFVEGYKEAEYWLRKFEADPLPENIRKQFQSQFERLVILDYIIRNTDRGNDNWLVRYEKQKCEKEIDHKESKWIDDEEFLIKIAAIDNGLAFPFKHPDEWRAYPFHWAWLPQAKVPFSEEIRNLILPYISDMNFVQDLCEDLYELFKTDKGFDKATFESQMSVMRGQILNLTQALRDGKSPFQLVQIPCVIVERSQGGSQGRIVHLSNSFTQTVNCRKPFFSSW
Chain of UniProt Q8TBX8 (Q8TBX8 whole entry, looked up): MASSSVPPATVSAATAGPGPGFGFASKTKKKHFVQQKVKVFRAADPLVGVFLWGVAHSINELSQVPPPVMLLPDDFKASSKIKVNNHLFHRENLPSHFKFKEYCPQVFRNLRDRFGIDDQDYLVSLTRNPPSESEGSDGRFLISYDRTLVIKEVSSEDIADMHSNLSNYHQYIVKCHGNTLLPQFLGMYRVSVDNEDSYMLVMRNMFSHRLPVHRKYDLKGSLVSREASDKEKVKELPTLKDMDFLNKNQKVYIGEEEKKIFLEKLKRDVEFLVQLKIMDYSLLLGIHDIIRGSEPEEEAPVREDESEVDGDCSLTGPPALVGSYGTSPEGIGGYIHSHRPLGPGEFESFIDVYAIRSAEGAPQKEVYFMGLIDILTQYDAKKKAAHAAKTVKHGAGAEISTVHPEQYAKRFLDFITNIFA
Chain of UniProt Q16877 (Q16877 whole entry, looked up): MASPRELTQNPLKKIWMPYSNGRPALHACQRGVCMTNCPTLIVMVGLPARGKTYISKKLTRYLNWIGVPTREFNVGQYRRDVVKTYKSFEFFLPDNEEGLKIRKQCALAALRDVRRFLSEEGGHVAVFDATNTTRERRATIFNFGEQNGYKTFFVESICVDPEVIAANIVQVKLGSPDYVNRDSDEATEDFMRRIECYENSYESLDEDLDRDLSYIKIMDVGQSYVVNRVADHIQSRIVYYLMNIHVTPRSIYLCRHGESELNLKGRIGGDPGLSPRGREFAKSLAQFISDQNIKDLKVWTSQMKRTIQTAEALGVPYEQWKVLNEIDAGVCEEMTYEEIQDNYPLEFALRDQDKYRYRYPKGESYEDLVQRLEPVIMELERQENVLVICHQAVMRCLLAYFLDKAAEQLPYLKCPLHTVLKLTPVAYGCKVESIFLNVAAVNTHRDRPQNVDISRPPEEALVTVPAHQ
Chain of UniProt Q96S99 (Q96S99 whole entry, looked up): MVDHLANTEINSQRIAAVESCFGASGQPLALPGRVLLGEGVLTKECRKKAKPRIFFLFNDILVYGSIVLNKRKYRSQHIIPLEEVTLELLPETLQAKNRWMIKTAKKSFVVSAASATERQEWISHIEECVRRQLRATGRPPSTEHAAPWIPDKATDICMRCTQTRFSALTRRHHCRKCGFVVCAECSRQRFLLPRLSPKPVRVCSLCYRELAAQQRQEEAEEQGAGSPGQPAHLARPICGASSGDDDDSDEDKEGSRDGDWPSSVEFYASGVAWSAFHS
Chain of UniProt Q9UHX1 (Q9UHX1 whole entry, looked up): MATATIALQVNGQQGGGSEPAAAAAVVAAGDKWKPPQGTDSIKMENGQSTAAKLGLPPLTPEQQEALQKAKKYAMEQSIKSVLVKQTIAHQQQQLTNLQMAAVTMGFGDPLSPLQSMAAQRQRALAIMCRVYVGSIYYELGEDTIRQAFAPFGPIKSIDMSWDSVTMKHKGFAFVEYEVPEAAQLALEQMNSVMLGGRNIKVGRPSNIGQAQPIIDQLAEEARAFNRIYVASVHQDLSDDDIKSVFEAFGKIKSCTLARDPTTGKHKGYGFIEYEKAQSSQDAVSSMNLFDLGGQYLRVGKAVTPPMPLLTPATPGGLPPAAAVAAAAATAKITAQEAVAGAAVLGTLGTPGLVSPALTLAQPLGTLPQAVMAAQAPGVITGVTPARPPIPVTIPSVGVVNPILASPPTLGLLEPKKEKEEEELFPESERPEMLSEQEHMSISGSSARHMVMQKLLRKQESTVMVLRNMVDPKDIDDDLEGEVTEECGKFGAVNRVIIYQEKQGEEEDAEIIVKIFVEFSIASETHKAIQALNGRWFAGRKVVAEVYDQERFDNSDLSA
Chain of UniProt P46019 (P46019 whole entry, looked up): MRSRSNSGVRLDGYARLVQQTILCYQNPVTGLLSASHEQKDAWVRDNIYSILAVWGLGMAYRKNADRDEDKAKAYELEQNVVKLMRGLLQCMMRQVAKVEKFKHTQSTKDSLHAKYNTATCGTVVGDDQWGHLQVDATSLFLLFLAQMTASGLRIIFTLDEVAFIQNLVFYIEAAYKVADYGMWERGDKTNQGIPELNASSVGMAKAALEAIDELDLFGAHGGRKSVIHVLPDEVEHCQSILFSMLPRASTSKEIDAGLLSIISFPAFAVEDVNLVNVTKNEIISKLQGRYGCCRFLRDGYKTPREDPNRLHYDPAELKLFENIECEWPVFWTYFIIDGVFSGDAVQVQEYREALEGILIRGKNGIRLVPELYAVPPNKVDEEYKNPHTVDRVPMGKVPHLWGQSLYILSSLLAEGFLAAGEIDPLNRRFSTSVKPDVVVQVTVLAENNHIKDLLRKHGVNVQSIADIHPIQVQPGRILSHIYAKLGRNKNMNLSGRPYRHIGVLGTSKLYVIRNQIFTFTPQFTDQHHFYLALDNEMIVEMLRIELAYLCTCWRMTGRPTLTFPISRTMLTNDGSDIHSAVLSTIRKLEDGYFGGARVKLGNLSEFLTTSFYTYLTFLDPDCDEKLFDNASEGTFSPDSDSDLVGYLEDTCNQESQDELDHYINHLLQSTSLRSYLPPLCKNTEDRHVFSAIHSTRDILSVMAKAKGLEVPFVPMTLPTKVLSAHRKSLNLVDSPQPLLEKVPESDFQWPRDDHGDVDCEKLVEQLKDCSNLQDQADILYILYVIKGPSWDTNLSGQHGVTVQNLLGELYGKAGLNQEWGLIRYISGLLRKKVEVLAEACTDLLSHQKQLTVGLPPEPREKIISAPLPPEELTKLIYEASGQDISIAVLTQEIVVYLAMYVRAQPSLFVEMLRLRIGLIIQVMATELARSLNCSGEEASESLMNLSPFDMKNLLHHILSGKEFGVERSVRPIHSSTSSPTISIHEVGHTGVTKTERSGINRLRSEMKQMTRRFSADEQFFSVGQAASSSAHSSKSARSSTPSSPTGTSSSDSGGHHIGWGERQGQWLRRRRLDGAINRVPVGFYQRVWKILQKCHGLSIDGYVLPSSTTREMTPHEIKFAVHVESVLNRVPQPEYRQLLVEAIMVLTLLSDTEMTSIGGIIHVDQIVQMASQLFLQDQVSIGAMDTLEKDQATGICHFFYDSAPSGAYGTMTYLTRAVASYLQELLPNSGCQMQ
Chain of UniProt Q14671 (Q14671 whole entry, looked up): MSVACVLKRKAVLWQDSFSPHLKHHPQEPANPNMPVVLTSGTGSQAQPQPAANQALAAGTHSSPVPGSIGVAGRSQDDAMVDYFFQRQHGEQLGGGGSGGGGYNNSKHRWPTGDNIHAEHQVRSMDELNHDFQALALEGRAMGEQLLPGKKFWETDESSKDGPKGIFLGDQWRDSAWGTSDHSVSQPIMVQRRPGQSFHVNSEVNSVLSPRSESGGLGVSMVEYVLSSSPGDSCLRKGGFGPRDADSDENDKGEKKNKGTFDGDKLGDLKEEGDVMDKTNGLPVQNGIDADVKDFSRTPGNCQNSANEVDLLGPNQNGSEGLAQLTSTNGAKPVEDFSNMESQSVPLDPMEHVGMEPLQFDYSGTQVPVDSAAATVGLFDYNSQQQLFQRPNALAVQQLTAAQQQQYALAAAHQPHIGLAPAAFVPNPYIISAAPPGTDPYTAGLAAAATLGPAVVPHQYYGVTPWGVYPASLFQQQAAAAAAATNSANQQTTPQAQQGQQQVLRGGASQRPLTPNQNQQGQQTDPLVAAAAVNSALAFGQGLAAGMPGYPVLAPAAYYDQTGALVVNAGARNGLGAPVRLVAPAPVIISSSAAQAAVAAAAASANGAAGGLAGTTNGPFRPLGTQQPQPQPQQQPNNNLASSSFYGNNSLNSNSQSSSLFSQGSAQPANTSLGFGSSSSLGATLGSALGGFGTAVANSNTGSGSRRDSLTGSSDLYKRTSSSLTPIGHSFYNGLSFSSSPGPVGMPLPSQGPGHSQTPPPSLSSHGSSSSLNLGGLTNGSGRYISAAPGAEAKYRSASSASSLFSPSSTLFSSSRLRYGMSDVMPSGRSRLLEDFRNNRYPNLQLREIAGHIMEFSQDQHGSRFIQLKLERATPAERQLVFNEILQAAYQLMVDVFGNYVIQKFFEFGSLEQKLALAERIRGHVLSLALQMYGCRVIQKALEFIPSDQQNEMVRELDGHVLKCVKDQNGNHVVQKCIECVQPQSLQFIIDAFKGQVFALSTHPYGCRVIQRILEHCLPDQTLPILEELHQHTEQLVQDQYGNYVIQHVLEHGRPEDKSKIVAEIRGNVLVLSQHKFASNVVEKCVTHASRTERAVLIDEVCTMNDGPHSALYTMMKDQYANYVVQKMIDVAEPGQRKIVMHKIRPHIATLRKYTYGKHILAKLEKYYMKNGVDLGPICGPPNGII

Target	log2 fold change (vemurafenib)	log2 fold change [1]	log2 fold change (barasertib)	log2 fold change [2]	log2 fold change (volasertib)	log2 fold change [3]	log2 fold change [4]	log2 fold change [5]	log2 fold change (saracatinib)	log2 fold change (sotrastaurin)	log2 fold change (alvocidib)	log2 fold change (Tubastatin A)	log2 fold change [6]	log2 fold change (defactinib)	log2 fold change [7]	log2 fold change (encorafenib)	log2 fold change [8]	log2 fold change [9]	log2 fold change (alisertib)	log2 fold change (gefitinib)
PFKFB4 (UniProt Q16877)	0.021	0.005	0.087	0.015	-0.068	-0.011	0.014	0.007	0.077	0.043	-0.03	-0.009	0.029	0.011	-0.027	0.02	-0.019	-0.016	–	–
PUF60 isoform 2 (UniProt Q9UHX1)	-0.126	0.101	-0.057	0.047	0.021	-0.062	1.25 (active)	-0.115	–	-0.043	0.223	0.003	0.264	0.108	–	0.039	-0.12	0.038	-0.076	0.044
PIP4K2C (UniProt Q8TBX8)	0.039	-0.028	-0.045	0.463 (active)	0.206	0.103	-0.114	0.225	-0.01	-0.019	0.47 (active)	0.022	0.125	0.092	-0.07	0.139	-0.085	0.104	0.013	0.083
PHF14 (UniProt O94880)	0.079	-0.127	-0.046	0.341	0.004	-0.02	–	–	-0.047	–	–	0.01	–	-0.012	0.02	-0.014	0.1	-0.069	0.044	-0.042
PUM1 isoform 3 (UniProt Q14671)	-0.07	0.013	0.068	0.031	-0.063	0.03	0.045	-0.084	0.039	0.016	0.02	-0.033	-0.017	0.017	-0.023	0.008	0	0.017	0.031	-0.014
PLEKHF1 (UniProt Q96S99)	0.019	-0.008	0.004	-0.004	0.002	0.059	-0.062	0.018	0.007	-0.028	-0.001	-0.051	0.058	-0.007	-0.033	-0.025	-0.009	-0.001	-0.008	0.007
PIK3CB (UniProt P42338)	-0.079	0.001	0.011	0.314	-0.025	-0.07	-0.02	0.427	-0.03	0.158	-0.002	-0.123	0.056	-0.044	-0.013	-0.02	-0.126	-0.011	-0.01	-0.019
PI4K2B (UniProt Q8TCG2)	-0.003	-0.006	0.023	0.07	-0.032	-0.062	0.081	0.121	-0.009	0.132	-0.263	0.12	-0.04	-0.081	-0.057	0.041	-0.005	-0.011	-0.068	0.107
PPME1 isoform 4 (UniProt Q9Y570)	0.005	0.003	-0.045	-0.006	0.016	0.028	-0.015	0.008	-0.01	-0.008	0.01	0.024	0.008	0.024	0.002	-0.001	-0.066	0.005	0.031	0.002
PGLS (UniProt O95336)	-0.033	-0.027	0.067	-0.055	0.027	0.036	0.051	-0.114	0.039	0.006	0.177	0.09	0.061	0.231	0.016	0.017	0.019	-0.087	0.03	-0.163
PHKA2 (UniProt P46019)	-0.065	0.053	0.072	0.059	0.021	0.024	0.009	-0.084	0.002	-0.058	0.064	-0.084	0.265 (active)	-0.027	0.032	-0.008	0.018	0.06	-0.008	-0.03
